Experimental data: PubChem BioAssay (NCI)
This is part of a sample that, as a whole, favours compounds with a hit. Of some 79,000 tested, about 15% had one in any assay. A number with no mark means an inactive call. Activity calls are given as the source filed them. Cut-off read from the data, not from the text of the source: active = growth inhibition above about 70%; inactive = the rest.

Columns and labels:
[1] = NCI Yeast Anticancer Drug Screen. Data for the rad50 strain (AID 155);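 note: 0% = growth of vehicle-only cultures of the same strain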; details: S. cerevisiae rad50 strain growth inhibition; at 50.0 µM; active compounds read high
Procedure, shortened: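 Relative growth inhibition (compound vs vehicle) was measured in yeast with a defined repair-gene alteration.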

[2] = NCI Yeast Anticancer Drug Screen. Data for the mec2-1 strain (AID 157); details: S. cerevisiae mec2-1 strain, at 50.0 µM, active compounds read high
Procedure, shortened: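 Mutant yeast (mec2-1) grown with compound; growth inhibition relative to vehicle control reported.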

[3] = NCI Yeast Anticancer Drug Screen. Data for the sgs1 mgt1 strain (AID 161);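 note: 0% = growth of cultures given vehicle only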; details: S. cerevisiae sgs1 mgt1 strain, at 50.0 µM, active compounds read high
Procedure, shortened: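 Compounds are added to genetically altered yeast, and growth is compared with cultures given vehicle alone to give percent inhibition.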

[4] = NCI Yeast Anticancer Drug Screen. Data for the cln2 rad14 strain (AID 165);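 note: 0% = growth equal to vehicle treated cultures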; details: S. cerevisiae cln2 rad14 strain, at 50.0 µM, active compounds read high
Procedure, shortened: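 Readout is yeast growth inhibition versus vehicle-treated controls, using a strain with cln2 and rad14 alterations exposed to compound.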

[5] = NCI Yeast Anticancer Drug Screen. Data for the bub3 strain (AID 167); details: S. cerevisiae bub3 mutant strain, at 50.0 µM, active compounds read high
Procedure, shortened: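 Screening used yeast with an engineered genetic alteration affecting cell cycle control. Compound-exposed cultures were compared with vehicle cultures, and reduced growth was taken as inhibition.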

[6] = NCI Yeast Anticancer Drug Screen. Data for the mlh1 rad18 strain (AID 175); details: S. cerevisiae mlh1 rad18 strain growth inhibition; at 50.0 µM; active compounds read high
Procedure, shortened: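 Genetically defined yeast (DNA repair-deficient) exposed to compounds; growth inhibition determined relative to vehicle.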

O=C1C=C2CCCCCCCCC(C1)C2 (configuration not stated)
growth inhibition [1]: -1.85%
growth inhibition [2]: -9.85%
growth inhibition [3]: -5.45%
growth inhibition [4]: -18.8%
growth inhibition [5]: 12.4%
growth inhibition [6]: 0.1%

O=Cc1ccccc1CCn1c(=O)c2cc3c(=O)n(CCc4ccccc4C=O)c(=O)c3cc2c1=O
growth inhibition [1]: 33.7%
growth inhibition [2]: 18.9%
growth inhibition [3]: 11.8%
growth inhibition [4]: -11.8%
growth inhibition [5]: -4.35%
growth inhibition [6]: 18.8%

COc1ccc(Cc2c(O)ccc3ccccc23)cc1
growth inhibition [1]: 98.6% (active)
growth inhibition [2]: 99.4% (active)
growth inhibition [3]: 99% (active)
growth inhibition [4]: 95.8% (active)
growth inhibition [5]: 98.3% (active)
growth inhibition [6]: 99.2% (active)

O=C1CCCCCCCCCCC1Br (configuration not stated)
growth inhibition [1]: 43.2%
growth inhibition [2]: 3.15%
growth inhibition [3]: 34.4%
growth inhibition [4]: 31.9%
growth inhibition [5]: 23.3%
growth inhibition [6]: 21.4%

COc1ccc(/C=C/C(=O)c2c(-c3ccccc3)nn(C)c(=O)c2N2CCCCC2)cc1
growth inhibition [1]: 7.8%
growth inhibition [2]: -8.5%
growth inhibition [3]: -10.8%
growth inhibition [4]: 26.5%
growth inhibition [5]: 7.05%
growth inhibition [6]: 1.7%

O=C(OCc1ccccc1)N(CCCCN(CCCNC(=O)C(F)(F)F)C(=O)OCc1ccccc1)CCCNC(=O)C(F)(F)F
growth inhibition [1]: -14.8%
growth inhibition [2]: -9.7%
growth inhibition [3]: 21.4%
growth inhibition [4]: 20.4%
growth inhibition [5]: 21.8%
growth inhibition [6]: -33.8%

O=c1c2cc(Cl)ccc2on1CN1CCOCC1
growth inhibition [1]: 3.4%
growth inhibition [2]: 11.4%
growth inhibition [3]: 17%
growth inhibition [4]: -3.9%
growth inhibition [5]: 5.4%
growth inhibition [6]: 5.8%

CCCCCC1c2cc(O)ccc2OC1N1CCOCC1 (configuration not stated)
growth inhibition [1]: 49.2%
growth inhibition [2]: 44.5%
growth inhibition [3]: 47.5%
growth inhibition [4]: 48.6%
growth inhibition [5]: 46.7%
growth inhibition [6]: 88.7% (active)

O=S(=O)(CC1=NC2C=CC=CC2N=C1)NCc1ccccc1 (configuration not stated)
growth inhibition [1]: 7.3%
growth inhibition [2]: -18.9%
growth inhibition [3]: 12.8%
growth inhibition [4]: 30.3%
growth inhibition [5]: 25.6%
growth inhibition [6]: -11.8%

O=S(=O)(OI(O)CC(F)(F)F)C(F)(F)F
growth inhibition [1]: 30.5%
growth inhibition [2]: 48.1%
growth inhibition [3]: -0.65%
growth inhibition [4]: 5.9%
growth inhibition [5]: 14.5%
growth inhibition [6]: 39.5%

CCCc1cc(C(=O)N/N=C/c2ccc([N+](=O)[O-])cc2)c2ccccc2n1
growth inhibition [1]: -28.3%
growth inhibition [2]: -3.2%
growth inhibition [3]: 0.1%
growth inhibition [4]: -40.5%
growth inhibition [5]: 9.5%
growth inhibition [6]: -2.8%

CC(=O)O[C@@H]1[C@H]2[C@@H](OC(=O)c3ccccc3)[C@@H](C)C[C@]2(O)[C@H](OC(C)=O)[C@@]2(C)[C@@H]3CC(C)(C)C(=O)[C@]3(OC(C)=O)C[C@@]12C
growth inhibition [1]: 25%
growth inhibition [2]: 31.1%
growth inhibition [3]: 6.4%
growth inhibition [4]: 5.3%
growth inhibition [5]: 15.2%
growth inhibition [6]: 39.4%

CCN(CC)c1ccc(S(=O)(=O)NC(=O)OC)cc1
growth inhibition [1]: 3.55%
growth inhibition [2]: -2%
growth inhibition [3]: -0.65%
growth inhibition [4]: 3.45%
growth inhibition [5]: -1.25%
growth inhibition [6]: -5.5%

CCCCOC(=O)CNC(=O)c1ccc(C)c(OCc2ccccc2)c1[N+](=O)[O-]
growth inhibition [1]: 0.5%
growth inhibition [2]: -6.1%
growth inhibition [3]: 6.1%
growth inhibition [4]: -19.6%
growth inhibition [5]: 20.9%
growth inhibition [6]: -17.6%

CN1c2ccccc2C2=C(c3ccccc3)CC[C@@H](C(=O)N3C4CC5CC[C@@]4(CS3(=O)=O)C5(C)C)[C@@H]21 (some centres not stated)
growth inhibition [1]: -14.6%
growth inhibition [2]: -6.2%
growth inhibition [3]: 20.6%
growth inhibition [4]: 10%
growth inhibition [5]: -8.85%
growth inhibition [6]: 31.8%

O=C(O)C(=Cc1ccnc2ccccc12)C(=O)O
growth inhibition [1]: 7.75%
growth inhibition [2]: -13.7%
growth inhibition [3]: -35.8%
growth inhibition [4]: 15.7%
growth inhibition [5]: -52.2%
growth inhibition [6]: 3.5%

COc1ccc2c3c(ccc2c1)C1CC(=O)CC1CC3 (configuration not stated)
growth inhibition [1]: 30.6%
growth inhibition [2]: -11.2%
growth inhibition [3]: 54.8%
growth inhibition [4]: 12.2%
growth inhibition [5]: 61%
growth inhibition [6]: 14.7%

COC1=C(N(C)C)C(=O)c2ccccc2C1=O
growth inhibition [1]: 21.4%
growth inhibition [2]: 0.55%
growth inhibition [3]: 11.4%
growth inhibition [4]: 7.3%
growth inhibition [5]: -15.3%
growth inhibition [6]: 4.55%

CCCCOC(=O)c1ccccc1OC
growth inhibition [1]: -16.1%
growth inhibition [2]: 7.2%
growth inhibition [3]: -2.3%
growth inhibition [4]: 16.9%
growth inhibition [5]: 12.1%
growth inhibition [6]: -6.9%

O=C1CN(/N=C/c2ccc(-c3ccc(F)cc3)o2)C(=O)N1
growth inhibition [1]: 10.4%
growth inhibition [2]: -0.15%
growth inhibition [3]: -20.9%
growth inhibition [4]: -26.6%
growth inhibition [5]: 5.05%
growth inhibition [6]: -3.45%

CC1(C)CC(=O)C(C)(CCc2ccccc2)C(=O)C1
growth inhibition [1]: -2.8%
growth inhibition [2]: 8.9%
growth inhibition [3]: 13.7%
growth inhibition [4]: -44.6%
growth inhibition [5]: -11.4%
growth inhibition [6]: -6.65%

Cc1cc(-c2ccccc2)[nH]c1-c1nccc2ccccc12
growth inhibition [1]: 4.1%
growth inhibition [2]: 8%
growth inhibition [3]: 0.8%
growth inhibition [4]: 24%
growth inhibition [5]: -4.5%
growth inhibition [6]: 4.7%

O=C(NCC1CC1)NC(=O)c1ccccc1F
growth inhibition [1]: -4.3%
growth inhibition [2]: -34.6%
growth inhibition [3]: -14.3%
growth inhibition [4]: 16.6%
growth inhibition [5]: -10.6%
growth inhibition [6]: -16.9%

O=C(/C=C(\O)c1ccc(Cl)cc1)C(=O)NN=C(c1ccccc1)c1ccccc1
growth inhibition [1]: 39%
growth inhibition [2]: 33.7%
growth inhibition [3]: 3.1%
growth inhibition [4]: 7.2%
growth inhibition [5]: 14.5%
growth inhibition [6]: 8.6%

CCCCC(CC)OC(=O)Cc1ccccc1 (configuration not stated)
growth inhibition [1]: 10.9%
growth inhibition [2]: -4.25%
growth inhibition [3]: 13.1%
growth inhibition [4]: -6.5%
growth inhibition [5]: -4.45%
growth inhibition [6]: 16.5%

Cc1ccccc1NP1(Nc2ccccc2C)=NP(Nc2ccccc2C)(Nc2ccccc2C)=NP(Nc2ccccc2C)(Nc2ccccc2C)=NP(Nc2ccccc2C)(Nc2ccccc2C)=N1
growth inhibition [1]: 0.8%
growth inhibition [2]: -0.9%
growth inhibition [3]: 23.6%
growth inhibition [4]: -5.3%
growth inhibition [5]: -6.95%
growth inhibition [6]: -9.7%

CC(C)NC(=O)CS(=O)(=O)c1ccc(N)cc1
growth inhibition [1]: -2.3%
growth inhibition [2]: -11.8%
growth inhibition [3]: 2.1%
growth inhibition [4]: -0.3%
growth inhibition [5]: 30%
growth inhibition [6]: 7.7%

Cc1ccc(CCC=O)cc1
growth inhibition [1]: 30.6%
growth inhibition [2]: -4.1%
growth inhibition [3]: 17.4%
growth inhibition [4]: -37.9%
growth inhibition [5]: -8.5%
growth inhibition [6]: 29.4%

O=C(CC(C(=O)c1cccs1)c1cccs1)c1ccsc1 (configuration not stated)
growth inhibition [1]: -4.2%
growth inhibition [2]: -24.1%
growth inhibition [3]: 10.6%
growth inhibition [4]: 11.1%
growth inhibition [5]: 2.9%
growth inhibition [6]: -4.1%

Cc1ccccc1S(=O)(=O)NC1c2ccccc2Oc2ccccc21
growth inhibition [1]: -9.85%
growth inhibition [2]: -3.7%
growth inhibition [3]: -5.3%
growth inhibition [4]: -12.1%
growth inhibition [5]: 2.5%
growth inhibition [6]: -7.9%

O=C(O)C1CCC(C(=O)O)S1 (configuration not stated)
growth inhibition [1]: 1.85%
growth inhibition [2]: -10.4%
growth inhibition [3]: -0.85%
growth inhibition [4]: -13.1%
growth inhibition [5]: 9.9%
growth inhibition [6]: 16.1%

CCc1cc2c(ccc3ccccc32)c2c1CCC2
growth inhibition [1]: -11.6%
growth inhibition [2]: -11.7%
growth inhibition [3]: -1.8%
growth inhibition [4]: -17.1%
growth inhibition [5]: 5.3%
growth inhibition [6]: 1.6%

CC12CCC3C(CC=C4CC(O)CCC43C)C1CCC(=O)N2 (configuration not stated)
growth inhibition [1]: 5.2%
growth inhibition [2]: -3.55%
growth inhibition [3]: -10.2%
growth inhibition [4]: 7.95%
growth inhibition [5]: -10.2%
growth inhibition [6]: -1%

CC(C)Nc1ccc(O)cc1
growth inhibition [1]: -21.1%
growth inhibition [2]: -40%
growth inhibition [3]: -4.2%
growth inhibition [4]: -6.3%
growth inhibition [5]: -10.3%
growth inhibition [6]: -8%

c1ccc(CCCCc2ccccn2)cc1
growth inhibition [1]: 32%
growth inhibition [2]: -13.1%
growth inhibition [3]: 31.6%
growth inhibition [4]: 0.2%
growth inhibition [5]: 27.4%
growth inhibition [6]: 25%

CC(C)Oc1c(N(C)CCO)c2cc(Cl)ccc2oc1=O
growth inhibition [1]: -6.1%
growth inhibition [2]: 12.4%
growth inhibition [3]: 3.45%
growth inhibition [4]: 19.6%
growth inhibition [5]: 5.75%
growth inhibition [6]: 3.05%

CCN(CC)C(C)(C)C(=O)/C=C/c1ccc(C)cc1
growth inhibition [1]: 5.45%
growth inhibition [2]: -3.75%
growth inhibition [3]: -16.5%
growth inhibition [4]: 12.3%
growth inhibition [5]: 5.75%
growth inhibition [6]: 43.1%

CC1(C)C2CCC13CS(=O)(=O)N1O[C@]13C(=O)O2 (some centres not stated)
growth inhibition [1]: 19.3%
growth inhibition [2]: 2.7%
growth inhibition [3]: 6.55%
growth inhibition [4]: 15.1%
growth inhibition [5]: -1.05%
growth inhibition [6]: 31.9%

NNS(=O)(=O)c1ccc(Oc2ccc(S(=O)(=O)NN)cc2)cc1
growth inhibition [1]: 10.8%
growth inhibition [2]: 10.1%
growth inhibition [3]: 24.6%
growth inhibition [4]: -4.9%
growth inhibition [5]: 14.9%
growth inhibition [6]: 30.9%

COc1ccc(C(=O)Sc2c(-c3ccccc3)c(=O)n(-c3ccccc3)c(=S)n2-c2ccccc2)cc1
growth inhibition [1]: 0.75%
growth inhibition [2]: -4.9%
growth inhibition [3]: 2.45%
growth inhibition [4]: 1.7%
growth inhibition [5]: 0.6%
growth inhibition [6]: 10.1%

O=C(c1ccccc1)N1CCOCC1
growth inhibition [1]: 9.75%
growth inhibition [2]: -2.5%
growth inhibition [3]: -3.25%
growth inhibition [4]: 12.3%
growth inhibition [5]: -0.75%
growth inhibition [6]: 13.2%

NC(N)=NCCS(=O)(=O)O
growth inhibition [1]: 5.8%
growth inhibition [2]: 7.35%
growth inhibition [3]: -2%
growth inhibition [4]: 9.1%
growth inhibition [5]: -2.35%
growth inhibition [6]: 20.4%
